Screening data from PubChem BioAssay.
Dicer processing: blocks human Dicer maturation of pre-miR-21. Q9UPY3. cat-ELCCA pre-miR-21 Dicer processing, chemiluminescence; stronger effect = higher value. z-score at 25 µM. actives 6% (n = 47,000). AID 1347074; in the data active = z-score above about 3, passing the limit was not always enough;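 note: plate controls were vehicle for no effect and no enzyme for full effect; higher signal means more uncleaved substrate so more Dicer inhibition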
An asterisk follows results filed as active; ! = not confirmed by another sample. Many of the other results were omitted from the sample, so hits are more common in it than they were.

SMILES | Dicer processing
CCN1C(=O)C(O)(CC(=O)c2c(C)cc(C)cc2C)c2ccccc21 (stereo unspecified) | 3.5*
CCc1ccc(S(=O)(=O)Nc2cccc(S(N)(=O)=O)c2)cc1 | -0.66
CS(=O)(=O)Nc1ccc(S(=O)(=O)Nc2ncccn2)cc1 | -4.6
Cc1onc2c(=O)[nH]nc(-c3ccccc3)c12 | -0.63
COC(=O)c1sc(C(C)(C)C)cc1NS(=O)(=O)c1ccc(OC)cc1 | -0.67
CN(C)NC(=S)Nc1cccc(Cl)c1Cl | 1.1
CC1(C)CC(=O)C=C(SCCS(=O)(=O)c2ccccc2)S1 | 1.9
COc1ccc(C2Nc3ccc(Br)cc3C(c3ccccc3)N2CC(=O)O)cc1 (stereo unspecified) | 0.57
c1ccc(CN2CCN(Cc3ccccc3)C2c2cccnc2)cc1 | 1.9
Cc1nc2ccccc2n1CC(O)COc1ccc(Cl)cc1 (stereo unspecified) | -0.69
COC(=O)c1ccc2nc(C)c(C)nc2c1 | 2.4
COc1cc(C2C(C#N)=C(N)Oc3c2ccc2ccccc32)cc(Br)c1O (stereo unspecified) | 3.3*
COC(=O)NC(=O)c1ccc(Oc2ccc(C(F)(F)F)cc2[N+](=O)[O-])cc1 | 2.6
N#CC(=Nc1ccc(F)cc1F)C1=C(O)c2ccccc2C1=O | -3.2
CCNCC(=O)Nc1c(C)cccc1C | 1.8
CC(C)N(Cc1ccccc1)C(=O)Nc1cc(Cl)cc(Cl)c1 | -1.2
CC(C)CNc1nc(Oc2ccc(=O)n(C)n2)nc(N2CCOCC2)n1 | 1.6
CC(C)c1ccc(C(=O)CC2(O)C(=O)N(CC(N)=O)c3ccccc32)cc1 (stereo unspecified) | 1.9
CCOC(=O)c1cc(C)ccc1NC(=O)c1ccc(Cl)cc1 | -0.46
Nc1ccc2nc(-c3ccc(Cl)cc3)[nH]c2c1 | 2
Cc1csc(C(=O)Nc2cccc(C(F)(F)F)c2)c1 | -0.13
O=C(c1ccc(F)cc1)C1CCNCC1 | -0.28
Cc1ccc2[nH]c(C)c(CN3CCCC(C)C3)c(=O)c2c1 (stereo unspecified) | 0.14
Cc1ccc(Sc2ncccc2C2=N/C(=C\N(C)C)C(=O)O2)cc1 | -0.39
Cc1cc(Oc2ccccc2)ccc1[N+](=O)[O-] | 0.8
SMILES | Dicer processing
C=CCn1c2ccccc2c2nnc(SCC(=O)Nc3cc(C)on3)nc21 | 0.28
Clc1ccc(-c2cc(NC3CCCCC3)n[nH]2)cc1 | -4.6
Cc1ccc(C2C3=C(Nc4c2c(=O)[nH]c(=O)n4C)c2ccccc2C3=O)cc1 (stereo unspecified) | 2.2
Cc1cc(Br)ccc1Nc1ncnc(-n2cccc2)n1 | -1.4
NC(=O)c1cc[n+](CC2=C(C(=O)O)N3C(=O)[C@@H](NC(=O)[C@@H](c4ccccc4)S(=O)(=O)[O-])[C@H]3SC2)cc1 | 3.7*!
CN(C)c1ccc(C2CC(=O)C=C(NC3Cc4ccccc4C3)C2)cc1 (stereo unspecified) | 4.6*
Cc1cccc(Nc2nc(-c3c(C)nc4ccccn34)cs2)c1 | 4.6*
Cc1ccc(C(=O)O)c2c1N[C@H](c1cccc(Cl)c1)C1CC=CC21 (stereo partly specified) | -1.7
Cc1ccccc1-c1nc(C2CCCCC2)no1 | 1.7
Cc1cc(C)c(-n2nnnc2SCC(=O)C(C)(C)C)c(C)c1 | -0.19
Cc1ccc(Cn2nc(C)c(NC(=O)c3nc4nc(C)cc(C(F)F)n4n3)c2C)cc1 | -0.06
CCOc1ccc(C(Nc2ccccn2)c2c(O)ccc3ncccc23)cc1 (stereo unspecified) | 0.64
CCN1C(=O)C(O)(CC(=O)c2ccncc2)c2ccccc21 (stereo unspecified) | 1.9
CC(C)(C)c1ccc(-c2nc3cc(NC(=O)c4ccc([N+](=O)[O-])o4)ccc3o2)cc1 | 1
CCCCc1c(C)nc2c(OC)cccc2c1SCCC(=O)O | 3.5*
COc1ccc(NC(=S)N2CCc3sccc3C2c2ccc(OC)cc2)cc1 (stereo unspecified) | -0.28
Cc1ccc2ccc(C(Nc3ccccn3)c3cccc(Cl)c3)c(O)c2n1 (stereo unspecified) | 16*
O=c1oc(C(c2ccccc2)C2CCCC2)nc2cccc(F)c12 (stereo unspecified) | -0.57
O=C(Nc1ccc(Cl)cc1)O/N=C1\CCSC1 | 0.64
O=[N+]([O-])c1ccsc1Sc1cccs1 | -3.1
CCOC(=O)c1c(C)c(C#N)c(NC(=O)c2ccc(Cl)cc2Cl)n1-c1ccc(C)cc1 | -0.27
Cc1ccc(C2C3=C(CC(c4ccccc4)CC3=O)Nc3nc(C(F)(F)F)nn32)cc1 (stereo unspecified) | 3*
CCNC(=S)Nc1sc(C)c(C)c1C(=O)OCC | 5.3*
CS(=O)(=O)NCCc1ccncc1 | 0.42
Cc1ccc(C2C(C#N)=C3N=C(N)c4ccccc4N3C3=C2C(=O)CCC3)cc1 (stereo unspecified) | 2.5
SMILES | Dicer processing
O=C1OC(c2ccccc2)=N/C1=C/C=C/c1ccccc1 | 0.41
C#CCSc1nnc2[nH]c(=O)cc(N)n12 | 2.7
COC(=O)C(O)(NC(=O)c1cccc(C)c1)C(F)(F)F (stereo unspecified) | -0.59
Cc1c(C)c(C)c(S(=O)(=O)NN(C)c2ccc(C#N)cc2[N+](=O)[O-])c(C)c1C | 0.1
Cc1ccc2nc(Cc3ccc(N)cc3)[nH]c2c1 | 2.7
Cc1c(CN2CCN(c3ccccn3)CC2)sc2ccccc12 | 0.18
CCOC(=O)c1c(C)csc1NC(=O)CSc1ccc(Cl)cc1 | 0.16
Nc1cc(Cl)ccc1Oc1ccccc1 | 2.7
COc1ccccc1Oc1c(NS(=O)(=O)c2ccc(C(C)(C)C)cc2)nc(-c2ncccn2)nc1OCCO | 18*
Cc1ccc2oc(=O)n(Cc3ccc(OC(C)C)cc3)c2c1 | 3.2*
COC(=O)c1cc2nc(-c3cccs3)cc(C(F)(F)F)n2n1 | -0.66
N/C(CSc1cccs1)=N\OC(=O)Nc1ccccc1 | -2.6
CS(=O)(=O)c1ccc2nc(NC(=O)Oc3ccccc3)sc2c1 | 2.5
CCOc1ccccc1/C=C1N=C(/C=C/c2ccccc2)OC/1=O | 2
c1ccc(Nc2nc(-c3cccs3)cs2)cc1 | -1.4
C#CCSc1nnc(SCC(=O)c2sc3ccc(Cl)cc3c2C)s1 | -0.53
O=C(ON(C(=O)c1ccc(F)cc1)C1C2CC3CC(C2)CC1C3)c1ccc(F)cc1 (stereo unspecified) | -1.3
COC(=O)Cn1cc(C(=O)c2ccccc2)c2ccccc21 | 3.6*
CCOC(=O)CCCN1C(=O)S/C(=C/c2ccc(OC)cc2)C1=S | -0.13
Cc1ccc2c(c1)-c1cc(C)nn1C(c1cc(C)ccc1O)N2 (stereo unspecified) | 1
Cc1cc(C)c(C)c(C(=O)/C=C/C(=O)O)c1C | 0.97
COC(=O)Cn1c(=O)oc2ccc(C)cc21 | 3.7*
Cc1nc(N2CCOCC2)c(C#N)c(C)c1[N+](=O)[O-] | 0.54
C#CCN1C(=O)C(O)(CC(=O)c2ccccc2)c2cc(Br)ccc21 (stereo unspecified) | 1.1
Nc1nc2c(c(=O)[nH]1)C(c1ccc(OCc3cccc(Cl)c3)cc1)CC(=O)N2 (stereo unspecified) | 0.38
SMILES | Dicer processing
CC(=O)N[C@@H](Cc1ccc(Br)cc1)C(=O)O | 3.2
CSc1nc(-c2ccccc2)cc(=O)[nH]1 | 1.6
Cc1ccc(-n2nnnc2SCCOc2ccc(C)c(C)c2)cc1 | 9.8*
O=C1C2C(c3ccccc3)OC3(C(=O)c4ccccc4C3=O)C2C(=O)N1c1ccc(Cl)cc1 (stereo unspecified) | 0.34
O=C(NC1CCCC1)c1nn2c(c1Cl)NC(c1ccccc1)CC2C(F)(F)F (stereo unspecified) | -0.2
COc1ccc(CN2CCN(Cc3cc(Br)ccc3OC)CC2)cc1 | 0.33
Cc1ccc(-n2[nH]c(C)c(C=Nc3ccc(Cl)cc3)c2=O)cc1 | 0.73
CC(C)N1C(=O)C(O)(CC(=O)c2ccco2)c2ccccc21 (stereo unspecified) | 6.9*
O=C(CC1SCCNC1=O)Nc1ccc2c(c1)OCO2 (stereo unspecified) | -0.95
Fc1cccc(NC(=S)NNc2ccccc2)c1 | 5.9*
O=S(=O)(c1cc(Br)c(Br)s1)N1CCCCC1 | 0.86
COC(=O)CN1C(=O)Nc2ccc(Br)cc2C1c1ccccc1 (stereo unspecified) | 1.3
